Test systems include NCI-H23 lung; NCI-H322M lung; HOP-62 NSCLC; NCI-H460 lung; HOP-92 NSCLC; NCI-H522 lung; A549/ATCC NSCLC; 786-0 renal; COLO 205 colon; K-562 leukemia; MALME-3M melanoma; MDA-MB-231 breast; RXF 393 renal; SF-268 CNS; SF-295 CNS; SF-539 CNS; UACC-257 melanoma; M14 melanoma; HCT-15 colon; DU-145 prostate.
Common to all, as to assay: NCI-60 one-dose screen, 48 h (100 = growth as untreated, 0 = no growth, -100 = all killed)
What all share (conditions): 10 µM unless noted

Compounds without any hit were thinned out: in the full panel of roughly 83,000, 20% have a hit.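 The endpoint reported here, percent growth, reads 100 for growth as untreated, 0 for no net growth and -100 for all cells dead.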 A number with no mark means an inactive call. Active and inactive are the calls of the source. Rule for the calls: active = growth percent below 10; inactive = the rest.

In the case of `CCOc1ccc(Nc2ccnc3cc(Cl)ccc23)cc1`, the growth in the assay with NCI-H23 lung is -3.27% (active); in the assay on NCI-H322M lung, -0.617% (active); with HOP-62 NSCLC, 24.5%; with NCI-H460 lung it was 5.71% (active); with HOP-92 NSCLC, -25% (active); in the assay on NCI-H522 lung, -35.4% (active). Moreover, the growth with A549/ATCC NSCLC is 1.55% (active); in the assay with 786-0 renal, 19.1%; in the assay with COLO 205 colon it was -91.1% (active); in the assay with K-562 leukemia it was 9.05% (active); in the assay on MALME-3M melanoma, -25.2% (active); in the assay with MDA-MB-231 breast, -31.6% (active). Further, the growth is 3.65% (active) in the assay with RXF 393 renal; 22.7% with SF-268 CNS; -53% (active) in the assay on SF-295 CNS; 24.4% in the assay with SF-539 CNS; -33.6% (active) in the assay on UACC-257 melanoma; 14.7% in the assay with M14 melanoma. For the same compound, in the assay on HCT-15 colon, the growth was 17.2%.

Turning to `COc1ccc2sc3c(NCCCN)nc4ccccc4c3c(=O)c2c1`, the growth in the assay with NCI-H23 lung was 80.7%; in the assay on NCI-H322M lung, 68.9%; in the assay on HOP-62 NSCLC, 57.2%; in the assay on NCI-H460 lung, -73.3% (active); in the assay with HOP-92 NSCLC, 33.9%; with NCI-H522 lung, 18.7%. In addition, the growth is -44.8% (active) with A549/ATCC NSCLC; 42.3% in the assay on 786-0 renal; -6.46% (active) with DU-145 prostate; -56.9% (active) with K-562 leukemia; 94.2% with MALME-3M melanoma; 25.3% with MDA-MB-231 breast. For the same compound, the growth with RXF 393 renal is 49.5%; with SF-268 CNS it was 57.6%; in the assay with SF-295 CNS it was 94.5%; in the assay on SF-539 CNS, 74.1%; in the assay with UACC-257 melanoma, 95.7%; in the assay on M14 melanoma, 18.9%. Moreover, in the assay with HCT-15 colon, the growth was -49% (active).

For the compound `COc1ccccc1C1=C(Br)C(=O)c2nc(C)ccc2C1=O`, the growth is 93.4% with NCI-H23 lung; 100% with NCI-H322M lung; 106% in the assay with HOP-62 NSCLC; 99.4% in the assay on NCI-H460 lung; 86.3% in the assay on HOP-92 NSCLC; -38% (active) with NCI-H522 lung. Also, the growth was 109% in the assay on A549/ATCC NSCLC; 104% with 786-0 renal; 109% in the assay with DU-145 prostate; 65% with K-562 leukemia; 62.4% in the assay on MALME-3M melanoma; 96.6% with MDA-MB-231 breast. In addition, the growth is 102% with RXF 393 renal; 97.5% in the assay with SF-268 CNS; 98.6% with SF-295 CNS; 105% in the assay on SF-539 CNS; 99.6% in the assay on UACC-257 melanoma; 93.7% in the assay on M14 melanoma. The growth in the assay on HCT-15 colon was 96.7%.

On to `Cn1c(/C=C(\C#N)c2cccc(C(F)(F)F)c2)nc2c(N3CCOCC3)nc(Cl)nc21`, for which the growth in the assay on NCI-H23 lung is 16%; with NCI-H322M lung, 63.1%; with HOP-62 NSCLC it was 34.1%; in the assay with NCI-H460 lung, 26.7%; in the assay with HOP-92 NSCLC, -77.4% (active); with NCI-H522 lung it was -56% (active). Moreover, the growth in the assay with A549/ATCC NSCLC is 33.6%; with 786-0 renal it was -74.2% (active); in the assay with DU-145 prostate, -80.3% (active); in the assay with K-562 leukemia it was -12.2% (active); in the assay on MALME-3M melanoma, -21.8% (active); in the assay with MDA-MB-231 breast it was -70.1% (active). The growth was -92.2% (active) in the assay with RXF 393 renal; -50.8% (active) with SF-268 CNS; 85.1% in the assay on SF-295 CNS; -79.9% (active) in the assay on SF-539 CNS; -64.5% (active) in the assay on UACC-257 melanoma; -77.3% (active) in the assay with M14 melanoma. Moreover, in the assay with HCT-15 colon, the growth is -37.3% (active).

Regarding `CNCCNc1nc2ccccc2c2c(=O)c3cc(F)ccc3sc12`, the growth was 90.9% in the assay on NCI-H23 lung; 42.4% in the assay with NCI-H322M lung; 46% with HOP-62 NSCLC; -65.8% (active) in the assay with NCI-H460 lung; 19.2% with HOP-92 NSCLC; 33.8% in the assay with NCI-H522 lung. Further, the growth with A549/ATCC NSCLC was -56.3% (active); with 786-0 renal, 42.5%; in the assay on DU-145 prostate, 12%; with K-562 leukemia, -47.1% (active); with MALME-3M melanoma it was 68.1%; in the assay with MDA-MB-231 breast it was 19.5%. Further, the growth is 62% with RXF 393 renal; 44.3% in the assay on SF-268 CNS; 95.2% in the assay with SF-295 CNS; 71.6% in the assay with SF-539 CNS; 54.4% in the assay on UACC-257 melanoma; 1.91% (active) with M14 melanoma. Also, the growth in the assay on HCT-15 colon was 13.6%.

In the case of `O=C(/C=C/c1ccc(C(F)(F)F)cc1)c1ccc(Nc2nc(NCCO)nc(N3CCOCC3)n2)cc1`, the growth with NCI-H23 lung was 39.4%; with NCI-H322M lung, 40.5%; in the assay on HOP-62 NSCLC, 33%; in the assay with NCI-H460 lung, 11.7%; in the assay on HOP-92 NSCLC, 64%; in the assay with NCI-H522 lung it was 45.6%. Also, the growth in the assay on A549/ATCC NSCLC was 13.1%; in the assay on 786-0 renal it was -2.96% (active); with DU-145 prostate, 13%; in the assay with K-562 leukemia, 5.46% (active); with MALME-3M melanoma it was 97%; in the assay with MDA-MB-231 breast, 46.7%. In addition, the growth in the assay with RXF 393 renal was 73.9%; in the assay with SF-268 CNS, 36%; in the assay on SF-295 CNS, 81.4%; with SF-539 CNS, 50.6%; in the assay on UACC-257 melanoma, 98.9%; in the assay with M14 melanoma it was 37.5%. Moreover, the growth in the assay on HCT-15 colon was 7.59% (active).

In the case of `COc1cc(C2CC(c3ccc(Nc4nc(NCCO)nc(N5CCOCC5)n4)cc3)=NN2c2cc(Cl)cc(Cl)c2)cc(OC)c1OC` (configuration not stated), the growth in the assay with NCI-H23 lung is 56.7%; in the assay with NCI-H322M lung it was 72.6%; in the assay on HOP-62 NSCLC, 67.2%; in the assay on NCI-H460 lung, 22.2%; with HOP-92 NSCLC it was 32.7%; in the assay on NCI-H522 lung, 66%. The growth in the assay on A549/ATCC NSCLC was 36.6%; with 786-0 renal it was 12.5%; in the assay on DU-145 prostate it was 67.5%; in the assay on K-562 leukemia, 21.9%; in the assay on MALME-3M melanoma it was 77.6%; in the assay with MDA-MB-231 breast it was 49.2%. The growth in the assay on RXF 393 renal is 5.08% (active); in the assay with SF-268 CNS it was 49.4%; with SF-295 CNS it was 50.1%; with SF-539 CNS it was 41.4%; with UACC-257 melanoma, 80.2%; in the assay with M14 melanoma it was 64.9%. In the assay with HCT-15 colon, the growth is 31.5%.

For `COc1ccc(C2=C(c3cccc(OC)c3)C(=O)c3ccc(C)nc3C2=O)cc1`, the growth in the assay with NCI-H23 lung was 37.5%; in the assay with NCI-H322M lung it was 76.4%; in the assay on HOP-62 NSCLC, 34.4%; in the assay on NCI-H460 lung, 13.4%; in the assay on HOP-92 NSCLC, 80%; in the assay on NCI-H522 lung, 40.9%. Further, the growth is 40.8% in the assay on A549/ATCC NSCLC; 67.8% in the assay with 786-0 renal; 54.3% with DU-145 prostate; 19.9% in the assay with K-562 leukemia; 52.4% with MALME-3M melanoma; 29.4% in the assay on MDA-MB-231 breast. Moreover, the growth in the assay with RXF 393 renal was 33.3%; with SF-268 CNS, 48%; in the assay with SF-295 CNS, 56.2%; in the assay with SF-539 CNS it was 43%; in the assay on UACC-257 melanoma it was 67.8%; with M14 melanoma, 42%. For the same compound, the growth with HCT-15 colon was 18.6%.

The values above are taken from PubChem BioAssay (NCI).
